High-throughput results as filed in PubChem.
Sampled rows, rich in hits. Any-hit rate of the full collection: about 21%.
IL-1B inflam inh: qHTS for Inhibitors of Inflammasome Signaling: IL-1-beta AlphaLISA Primary Screen. THP-1 LPS/ATP IL-1B secretion, AlphaLISA, 16 h; hits give low values. activity change, % at 57.5 µM. hit rate 4.7% among 360,000. AID 743279, 2014; in the data active = activity change below about -50%; inconclusive = mostly about -30% to -49%; note: % is set by controls: 0 for no effect and ±100 for the full control effect
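Secreted IL-1B measured by AlphaLISA bead assay after 16 h compound exposure of THP-1 cells; compounds (final up to 57.5 uM) added 1 h before LPS (250 ng/mL) and ATP (1.25 mM) stimulation; lower signal means less secretion.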
TDP1 cell noCPT: qHTS for Inhibitors of human tyrosyl-DNA phosphodiesterase 1 (TDP1): qHTS in cells in absence of CPT. DT40 Tdp1-/- hTDP1 cells, no CPT, ATP luminescence, 48 h. Potency, µM (highest dose often 46.2 µM), for inactives: top-dose activity change, negative = growth inhibition, actives largely listed as inhibitors. hit rate 15% among 420,000; note: potency is the fitted concentration of half-maximal effect; % is set by controls: 0 for no effect and ±100 for the full control effect; nearly all actives have a fitted effect of over 55% in size
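Growth of hTDP1-complemented DT40 Tdp1-knockout cells is measured by ATP luminescence after at least 48 hr compound exposure at 37 °C, with DMSO substituting for the 20 nM CPT used in the parallel screen.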
TDP1 cell CPT: qHTS for Inhibitors of human tyrosyl-DNA phosphodiesterase 1 (TDP1): qHTS in cells in presence of CPT; hit rate 12% among 420,000; chicken DT40 Tdp1-/-;hTDP1 cells + 20 nM CPT, ATP luminescence, 48 h; Potency, µM (titrated, usually from 46.2 µM), inactives show at the highest dose activity change, negative = growth inhibition, usual class: inhibitors; note: potency is the fitted concentration of half-maximal effect; % is set by controls: 0 for no effect and ±100 for the full control effect; nearly all actives have a fitted effect of over 55% in size
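Chicken DT40 Tdp1-/- cells complemented with human TDP1, 400 cells/well, exposed to compounds plus 20 nM camptothecin for at least 48 h at 37 C; viability read as ATP content by CellTiter-Glo luminescence.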
ClpP mod: qHTS Assay for Activators of ClpP | Potency, µM (top dose mostly 57.5 µM), inactives show at the highest dose activity change, negative = active | purified B. subtilis ClpP, FRET peptide cleavage, 20 min | ATP-dependent Clp protease proteolytic subunit (Bacillus subtilis (strain 168)), P80244 | hit rate 1.9% among 340,000; active = well fitted falling curve with a large enough effect; inconclusive = small, poorly fitted or top-dose-only effect; inactive = no such curve, though single readings can be large or run the other way; note: potency is the fitted concentration of half-maximal effect; the source files actives as falling curves though it sought activators and does not explain the sign; nearly all actives have a fitted effect of over 65% in size
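ClpP 10 microg/mL final, pH 8 Tris/KCl buffer with BSA, glycerol, Tween-20; compound pinned in; FRET-FV substrate; RT 20 min; Ex320/Em430; ΔFRET vs ADEP 5.8 microM, DMSO, no enzyme.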
D3 antag: qHTS of D3 Dopamine Receptor Antagonist: qHTS; D(3) dopamine receptor (Homo sapiens), P35462; D3R cells, DiscoveRx beta-arrestin luminescence, antagonist mode; hits give low values; max response, negative = inhibition, %; hit rate 2.5% among 360,000; AID 652054, 2013; in the data active = max response below about -50%; inconclusive = no clear call, values can overlap the other calls; note: % is set by controls: 0 for no effect and ±100 for the full control effect
Target sequence (P35462 whole entry, looked up): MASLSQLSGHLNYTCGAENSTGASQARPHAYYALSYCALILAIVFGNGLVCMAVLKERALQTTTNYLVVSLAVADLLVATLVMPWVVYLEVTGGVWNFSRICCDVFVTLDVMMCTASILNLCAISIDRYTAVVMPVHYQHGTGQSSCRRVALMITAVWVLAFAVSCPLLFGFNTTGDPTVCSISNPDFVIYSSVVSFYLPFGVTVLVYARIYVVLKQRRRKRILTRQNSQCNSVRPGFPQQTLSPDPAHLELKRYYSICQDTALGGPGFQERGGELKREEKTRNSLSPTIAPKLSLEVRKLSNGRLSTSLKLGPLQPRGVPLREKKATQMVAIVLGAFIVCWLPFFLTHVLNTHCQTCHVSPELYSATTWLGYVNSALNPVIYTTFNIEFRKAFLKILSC
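Cells plated overnight at 1500 cells/well, then exposed to library compounds with dopamine controls for 90 minutes at 37 degrees C. DiscoveRx reagent added for 30–60 minutes at room temperature; luminescence read, quantitative HTS format.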
D3 ag: qHTS of D3 Dopamine Receptor Agonist: qHTS; D(3) dopamine receptor (Homo sapiens), P35462; D3R DiscoveRx beta-arrestin cells, luminescence, 90 min; max activation, %; hit rate 0.58% among 410,000; AID 652048, 2013; in the data active = max activation above about 30%; note: 0% is about no effect
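Agonist mode: compounds and dopamine controls were applied to plated cells for 90 min at 37 degrees C after an overnight attachment at 1500 cells/well. Luminescent read-out followed 30 - 60 minutes at room temperature with DiscoveRx detection reagent.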
* marks the source's active call; other numbers are inactive results; ? = inconclusive; / = no result given. Unless noted, calls come from the whole dose curve; as a rule, active = well fitted inhibition curve with a large enough effect; inconclusive = small, poorly fitted or top-dose-only effect; inactive = flat fitted curve, though single readings scatter.

SMILES | IL-1B inflam inh | TDP1 cell noCPT | TDP1 cell CPT | ClpP mod | D3 antag | D3 ag
CCOc1cc(/C=N/NC(N)=O)ccc1OCC(=O)Nc1ccc(C)c(C)c1 | -15 | 23µM* | 21µM* | / | 20 | 14
COc1ccccc1NS(=O)(=O)c1ccc(NN=C2CCCCC2)c([N+](=O)[O-])c1 | 0 | 26µM* | 18µM* | 0% | -61* | -7
COc1cccc(C(=O)Nc2ccc3nc4n(c(=O)c3c2)CCCC4)c1 | ? | -19% | -23% | 0% | 10 | 22
COc1ccc(NC(=O)c2oc3ccccc3c2NC(=O)c2cc(=O)c3ccccc3o2)cc1 | / | ? | ? | 0% | / | 2
COc1ccc(CNCCc2ccc(Cl)cc2)cc1OCc1ccccc1 | -96* | 4.6µM* | 6.5µM* | 0% | 0 | -11
C=C(C)Cn1c2ccc(NC(=S)NCc3ccccc3F)cc2c(=O)n1C | -6 | -18% | ? | 4% | -52* | -12
CCOC(=O)c1cccc(NC(=O)CCc2nc3cccnc3n2-c2ccccc2)c1 | / | -28% | -27% | -3% | / | -6
O=c1[nH]cnc2c1nc(NCc1ccccc1)n2C1O[C@@H](CO)[C@H](O)[C@@H]1O (some centres not stated) | -9 | -21% | -21% | / | -7 | -4
COC(=O)CSc1nc2ccccn2c(=O)c1C=O | 8 | 2% | -15% | / | 1 | -1
CCCCOCCCNC(=O)C[C@@H]1C[C@@]2(C(=O)OCC)CCCC=C2N(Cc2ccc(Cl)cc2Cl)C1=O | -79* | 18µM* | ? | 1% | 0 | -8
CCOCCOC(=O)c1cccc2c1-c1ccccc1C2=O | -6 | 5% | -19% | 0% | 13 | 2
O=[N+]([O-])c1cccc(-c2cc(-c3cc(Br)ccc3O)[nH]n2)c1 | -89* | 21µM* | ? | / | 1 | -4
CCOC(=O)C1CCCN(C(=O)c2ccc3c(c2)N(Cc2ccccc2)C(=O)c2ccccc2S3=O)C1 (configuration not stated) | 0 | 18µM* | ? | -1% | 4 | 5
CCC(C)(C)n1nnnc1C(c1ccc2ncccc2c1)N1CCN(c2nc3ccccc3s2)CC1 (configuration not stated) | -11 | ? | 21µM* | -4% | -17 | -16
Cn1ncc(Cl)c(Oc2ccccc2)c1=O | 5 | 3% | -2% | -2% | -12 | -5
C=CCNC(=O)c1c(Br)cnn1-c1ccc(C)cc1 | 14 | -8% | -26% | / | 6 | 19
CCCCNC(=O)c1cc2c(=O)n3cccc(C)c3nc2n(Cc2ccncc2)c1=N | -23 | ? | ? | 3.5µM* | 23 | 14
Cc1nc2ccc(Br)cc2c2c1CC(CBr)O2 (configuration not stated) | -74* | -21% | 17% | / | 13 | 4
CCN(CC)S(=O)(=O)c1ccc(C(=O)OCC(=O)NCCN2C(=O)CSC2=O)cc1 | 0 | 20% | -12% | -1% | ? | -2
Cc1nn(Cc2c(Cl)cccc2Cl)c(C)c1NC(=O)CCCn1nc([N+](=O)[O-])c(Cl)c1C | -7 | 21µM* | ? | -3% | -3 | -4
CC(Oc1cccnc1[N+](=O)[O-])C(=O)N1CCc2ccccc21 (configuration not stated) | -5 | ? | -15% | -2% | 23 | -5
CCC1CCCCN1CCCNC(=O)c1ccc(/C=C2/Sc3ccccc3NC2=O)cc1 (configuration not stated) | -2 | 3.7µM* | ? | 0% | ? | 0
O=C(N/C(=C/c1ccc(F)cc1)C(=O)N1CCCCC1)c1ccco1 | 8 | 12% | 4% | 0% | 7 | 4
